From PubChem BioAssay (NCATS) come the findings set out here.

Inconclusive results are not listed. Values without a mark were called inactive. Calls of active or inactive are those of the source. Calls come from the whole dose curve; as a rule, active = well fitted cell-killing curve with a large enough effect; inconclusive = small, poorly fitted or top-dose-only effect, or effect the other way; inactive = no such curve, though single readings can be large or run the other way.
Potency is the fitted concentration of half-maximal effect.

A short description of one experiment: Quantitative High-Throughput drug screen in 47 multiple myeloma cell lines against the NCATS MIPE library collection: U266_ATCC cell viability assay (AID 1919864). Note: nearly all actives have a fitted effect of over 35% in size. Particulars: U266 myeloma viability, CellTiter-Glo ATP luminescence, 48 h; series mostly up to 45.8 µM; viability (% of DMSO control): at the top concentration. Summed up:
(§1)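 Myeloma cells (500/well) treated with MIPE 4.0 compounds for 48 h at 37 °C, 5% CO2. Viability read as ATP via CellTiter-Glo luminescence after 5 min at RT; DMSO-only wells = 100%, media-only = 0% viability.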
Turning to `C=CC(=O)Nc1cc(NC(=O)c2ccc(C)c(NC(=O)c3ccno3)c2)cc(C(F)(F)F)c1`, the Potency is 20.9 µM (active). Consider `CC(C(C)N1CC(=O)NC(=O)C1)N1CC(=O)NC(=O)C1` (centres undefined), for which the “viability (% of DMSO control)” value is 132%.

Regarding `NC(=O)c1ncn([C@@H]2O[C@H](CO)[C@@H](O)[C@@H]2O)c1O`, the “viability (% of DMSO control)” value is 139%. For `Cc1[nH]c(C=C2C(=O)Nc3ccccc32)c(C)c1CCC(=O)O`, the Potency is 5.26 µM (active). For `COc1cc2c(cc1O)CCC1C2CC[C@@]2(C)C1CC[C@@H]2O` (some centres undefined), the Potency was 13.2 µM (active). `COc1cc2ncnc(Nc3cccc(Br)c3)c2cc1OC`: the “viability (% of DMSO control)” value was 107%. Regarding `C#C[C@]1(O)CC[C@@H]2[C@@H]3CCc4cc(O)ccc4[C@H]3CC[C@@]21C`, the Potency was 14.8 µM (active). For the compound `N#Cc1c(C2CCNCC2)cc(-c2c(O)cccc2OCC2CC2)nc1N`, the Potency was 13.2 µM (active).

Regarding `CCc1cc(C(C)=NOCc2ccc(C3CCCCC3)c(C(F)(F)F)c2)ccc1CN1CC(C(=O)O)C1`, the “viability (% of DMSO control)” value is 119%. As for `COC(=O)C1C2CC3c4[nH]c5cc(OC)ccc5c4CCN3CC2CC(OC(=O)c2cc(OC)c(OC)c(OC)c2)C1OC` (centres undefined), the Potency was 23.5 µM (active).

Regarding `CC(O)(C#Cc1ccc2c(c1)N(c1nc(N)ncc1Cl)CC2)c1nccs1` (centres undefined), the Potency was 16.6 µM (active). On the same count and under the same terms, the same measure for `CN1CCCN(C(=O)c2cccc(-c3ccc(C=C4C(=O)Nc5ccc(Cl)cc54)o3)c2)CC1`: 18.7 µM (active). As for `NC(=O)c1ncn([C@@H]2O[C@H](CO)[C@@H](O)[C@@H]2O)c1N`, the “viability (% of DMSO control)” value is 138%. For the compound `C[C@]12CC[C@@H]3c4ccc(O)cc4CC[C@H]3[C@H]1CC[C@H]2O`, the Potency is 6.62 µM (active). On the same count and under the same terms, the same measure for `FC(F)(F)c1ccc(Nc2nc3ccc(Oc4ccnc(-c5ncc(C(F)(F)F)[nH]5)c4)cc3[nH]2)cc1`: 13.2 µM (active). In the case of `C[C@H](NC(=O)[C@@H](O)c1cc(F)cc(F)c1)C(=O)N[C@@H]1C(=O)N(C)c2ccccc2-c2ccccc21`, the “viability (% of DMSO control)” value is 135%. With `NS(=O)(=O)OC[C@@H]1C[C@@H](n2ccc3c(N[C@H]4CCc5ccccc54)ncnc32)C[C@H]1O`, the Potency is 8.33 µM (active).

For `CCCCCCCN(CC)CCCC(O)c1ccc(NS(C)(=O)=O)cc1` (centres undefined), the “viability (% of DMSO control)” value is 108%. Consider `Cn1cc(C=CC(=O)c2cccc(F)c2)cc1C=CC(=O)NO`, for which the Potency is 14.8 µM (active). On to `C[C@H](O)[C@@H]1C(=O)N2C(C(=O)O)=C(S[C@@H]3CN[C@H](CNS(N)(=O)=O)C3)[C@@H](C)[C@@H]12`, for which the “viability (% of DMSO control)” value is 110%. Turning to `C[C@@H]1C(=O)O[C@H]2CC34[C@H]5C[C@@H](C(C)(C)C)C36[C@H](OC(=O)[C@@H]6O)O[C@@]4(C(=O)O5)[C@]21O` (some centres undefined), the “viability (% of DMSO control)” value is 128%.

The nature of another experiment: Quantitative High-Throughput drug screen in 47 multiple myeloma cell lines against the NCATS MIPE library collection: XG6_PLB cell viability assay (AID 1919865). Note: nearly all actives have a fitted effect of over 40% in size. The conditions noted are these: XG6 myeloma viability, CellTiter-Glo ATP luminescence, 48 h; series mostly up to 45.8 µM; viability (% of control): at the top concentration. Put shortly: as §1
For the compound `CC(Cc1ccc(O)c(O)c1)(NN)C(=O)O` (centres undefined), the “viability (% of control)” value is 86.5%. On to `Cn1cc(C[C@@H](N)C(=O)O)c2ccccc21`, for which the “viability (% of control)” value was 124% [at 23.2 µM]. For the compound `CC(C(C)N1CC(=O)NC(=O)C1)N1CC(=O)NC(=O)C1` (centres undefined), the “viability (% of control)” value is 102%. Regarding `NC(=O)c1ncn([C@@H]2O[C@H](CO)[C@@H](O)[C@@H]2O)c1O`, the “viability (% of control)” value was 101%. Turning to `Cc1[nH]c(C=C2C(=O)Nc3ccccc32)c(C)c1CCC(=O)O`, the Potency is 0.372 µM (active). Still for that read-out and setting: the same measure for `COc1cc2c(cc1O)CCC1C2CC[C@@]2(C)C1CC[C@@H]2O` (some centres undefined): 0.469 µM (active); for `COc1cc(C(=O)NC2CCN(C)CC2)ccc1Nc1ncc2c(n1)N(C1CCCC1)CCC(=O)N2C(C)C`: 4.69 µM (active). `N#Cc1c(C2CCNCC2)cc(-c2c(O)cccc2OCC2CC2)nc1N`: the Potency is 1.05 µM (active). As to `Cc1onc(-c2ccccc2)c1C(=O)N[C@@H]1C(=O)N2[C@@H](C(=O)O)C(C)(C)S[C@@H]12`, the “viability (% of control)” value was 113%. For the compound `CC(O)(C#Cc1ccc2c(c1)N(c1nc(N)ncc1Cl)CC2)c1nccs1` (centres undefined), the Potency was 4.18 µM (active). Take `O=C(O)c1ccc(Nc2ncc3c(n2)-c2ccc(Cl)cc2C(c2c(F)cccc2F)=NC3)cc1`: the Potency is 0.662 µM (active).

Turning to `CN1CCCN(C(=O)c2cccc(-c3ccc(C=C4C(=O)Nc5ccc(Cl)cc54)o3)c2)CC1`, the Potency is 7.43 µM (active).

Take `NC(=O)c1ncn([C@@H]2O[C@H](CO)[C@@H](O)[C@@H]2O)c1N`: the “viability (% of control)” value is 128%. With `CC(=CC(=O)Nc1ccccc1C(=O)O)c1ccc2ccccc2c1`, the Potency is 7.43 µM (active). As to `C[C@@H](Cc1cc2c(c(C(N)=O)c1)N(CCCO)CC2)NCCOc1ccccc1OCC(F)(F)F`, the “viability (% of control)” value is 81.5%.

With `C[C@]12CC[C@@H]3c4ccc(O)cc4CC[C@H]3[C@H]1CC[C@H]2O`, the Potency is 5.9 µM (active). On the same count and under the same terms, the figure for `FC(F)(F)c1ccc(Nc2nc3ccc(Oc4ccnc(-c5ncc(C(F)(F)F)[nH]5)c4)cc3[nH]2)cc1` is 16.6 µM (active).

For the compound `C[C@H](NC(=O)[C@@H](O)c1cc(F)cc(F)c1)C(=O)N[C@@H]1C(=O)N(C)c2ccccc2-c2ccccc21`, the Potency was 11.8 µM (active). `OC[C@@H](O)[C@@H](O)[C@H](O)[C@@H](O)CO`: the “viability (% of control)” value is 109%. Regarding `N[C@H]1CN(c2c(F)cc3c(=O)c(C(=O)O)cn(C4C[C@@H]4F)c3c2Cl)CC12CC2` (some centres undefined), the “viability (% of control)” value is 91.1%. Consider `O=C(Nc1nnc(-c2ccco2)o1)c1cc(-c2ccccc2)nc2ccccc12`, for which the Potency is 4.18 µM (active).

On to `C[C@@H]1C(=O)O[C@H]2CC34[C@H]5C[C@@H](C(C)(C)C)C36[C@H](OC(=O)[C@@H]6O)O[C@@]4(C(=O)O5)[C@]21O` (some centres undefined), for which the “viability (% of control)” value is 127%. As for `COc1ccc(Nc2nccc(NCCO)n2)cc1`, the “viability (% of control)” value is 93.8%.
